{"source": "PubChem BioAssay AID1992", "about": "(Sanford-Burnham Center for Chemical Genomics, 2009)", "note": "Screen size: about 50,000 compounds; about 350 (0.7%) were called active. Cut-off read from the data, not from the text of the source: active = inhibition above about 60%; inactive = the rest. This excerpt belongs to a sample that is enriched for actives."}
{"target": "Dual specificity protein phosphatase 3 (Homo sapiens) (UniProt P51452)", "sequence (P51452 whole entry, looked up)": "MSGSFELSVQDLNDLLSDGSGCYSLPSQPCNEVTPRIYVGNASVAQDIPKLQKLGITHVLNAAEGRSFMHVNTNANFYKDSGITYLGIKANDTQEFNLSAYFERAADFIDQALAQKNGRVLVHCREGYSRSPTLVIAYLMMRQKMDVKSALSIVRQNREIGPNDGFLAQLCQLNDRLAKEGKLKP", "assay": "VHR1 phosphatase inhibitors, primary screen, biochemical, colorimetric, HTS (AID 1992)", "settings": "recombinant VHR phosphatase, colorimetric substrate read-out; at 20 µM; active compounds read high"}
{"molecule": "Cc1cc(Br)cc(/C=N/NC(=O)c2cncc(Br)c2)c1O", "inhibition": "-16.6% (inactive)"}
{"molecule": "CCn1c(=O)c(C(=O)Nc2ccccc2Br)c(O)c2ccccc21", "inhibition": "-20.9% (inactive)"}
{"molecule": "CC(C)(C)c1cc(N2C(=O)C(=O)/C(=C(\\O)c3ccccc3)C2c2cccc([N+](=O)[O-])c2)no1", "note": "(stereo unspecified)", "inhibition": "10.1% (inactive)"}
{"molecule": "CC(C)(C)c1ccc(/C=N/NC(=O)Cc2cccc3ccccc23)cc1", "inhibition": "-3.8% (inactive)"}
{"molecule": "CCc1cccc(CC)c1NC(=O)c1ccccc1OC", "inhibition": "2.4% (inactive)"}
{"molecule": "CC1=NN(c2ccc(S(N)(=O)=O)cc2)C(=O)/C1=C\\c1ccc(-c2ccc(Cl)c(C(=O)O)c2)o1", "inhibition": "-1.9% (inactive)"}
{"molecule": "COc1ccccc1C1CC(c2ccc(F)cc2)=NN1c1ccccc1", "note": "(stereo unspecified)", "inhibition": "-3.2% (inactive)"}
{"molecule": "O=C1NC(=O)C(=Cc2cccc(OCc3ccccc3)c2)C(=O)N1", "inhibition": "-24.8% (inactive)"}
{"molecule": "COc1cc(NC(=O)c2ccc(-c3ccc([N+](=O)[O-])cc3C)o2)ccc1NC(=O)c1ccco1", "inhibition": "-3.8% (inactive)"}
{"molecule": "CC(C)CN1C(=O)/C(=C/c2cccc(Oc3ccccc3)c2)SC1=S", "inhibition": "-0.1% (inactive)"}
{"molecule": "CCOC(=O)c1ccc(NC(=O)/C(C#N)=C2\\NC(C)(C)Cc3ccccc32)cc1", "inhibition": "-14% (inactive)"}
{"molecule": "CCOc1ccc(N2C(=O)NC(=O)/C(=C/c3ccc(-c4ccccc4[N+](=O)[O-])o3)C2=O)cc1", "inhibition": "19% (inactive)"}
{"molecule": "Cc1ccc2c(c1)C(c1ccccc1[N+](=O)[O-])CC(=O)N2", "note": "(stereo unspecified)", "inhibition": "-4.5% (inactive)"}
{"molecule": "O=C(N/N=C/c1ccc(-c2cccc(Cl)c2)o1)c1cccnc1", "inhibition": "-17.2% (inactive)"}
{"molecule": "Cc1ccc(-c2ccc(/C=C3\\Sc4ccccc4C3=O)o2)c([N+](=O)[O-])c1", "inhibition": "-37.5% (inactive)"}
{"molecule": "COc1ccc(N2C(=O)c3cccc4c(NC(CO)(CO)CO)ccc(c34)C2=O)cc1", "inhibition": "-0.7% (inactive)"}
{"molecule": "COc1ccc(C(=O)Nc2ccc3nn(-c4ccc(C)c(Cl)c4)nc3c2)cc1[N+](=O)[O-]", "inhibition": "-21.1% (inactive)"}
{"molecule": "COc1ccccc1-n1c(=S)[nH]c2ccccc2c1=O", "inhibition": "5.2% (inactive)"}
{"molecule": "COc1ccccc1OCCOc1ccc(/C=N/n2cnnc2)cc1", "inhibition": "14.5% (inactive)"}
{"molecule": "O=C(/C=C\\Nc1ccccn1)c1ccc2c(c1)OCO2", "inhibition": "-7.8% (inactive)"}
{"molecule": "CC1=C(C(=O)OCc2ccccc2)C(c2ccc(C(F)(F)F)cc2)CC(=O)N1", "note": "(stereo unspecified)", "inhibition": "8.1% (inactive)"}
{"molecule": "COc1ccc(C2CC(c3ccccc3)=NN2c2ccccc2OC)cc1", "note": "(stereo unspecified)", "inhibition": "8.3% (inactive)"}
{"molecule": "O=C(NCCCn1ccnc1)c1cc2c(ccc3ccccc32)oc1=O", "inhibition": "-14.2% (inactive)"}
{"molecule": "CN(C)CCOC(=O)CCN1C(=O)/C(=C/c2ccc(Cl)cc2Cl)SC1=S", "inhibition": "-1.5% (inactive)"}
{"molecule": "Cc1ccc(NC(=O)CC2Nc3cc(C)c(C)cc3NC2=O)cc1", "note": "(stereo unspecified)", "inhibition": "33.7% (inactive)"}
{"molecule": "CCN(CC)c1ccc(NC(=O)c2oc3ccccc3c2C)cc1", "inhibition": "7.4% (inactive)"}
{"molecule": "Cc1[nH]n(-c2ccc(Cl)cc2)c(=O)c1/C=N/NC(=O)c1ccccc1[N+](=O)[O-]", "inhibition": "-37.1% (inactive)"}
{"molecule": "COc1ccccc1/C=N/NC(=O)CCc1c(C)n[nH]c1C", "inhibition": "-1.8% (inactive)"}
{"molecule": "CC(C)(C)OC(=O)NC(Cc1c[nH]c2ccccc12)C(=O)N1CCOCC1", "note": "(stereo unspecified)", "inhibition": "4.4% (inactive)"}
{"molecule": "COC(=O)c1cc(C(=O)Nc2ncccc2C)cc([N+](=O)[O-])c1", "inhibition": "7.6% (inactive)"}
{"molecule": "COc1ccccc1OCCCCOc1c(C)cccc1C", "inhibition": "27.1% (inactive)"}
{"molecule": "Cc1cc(C)c2nc3s/c(=C\\c4ccc(N(C)C)cc4)c(=O)n3c2c1", "inhibition": "-22.7% (inactive)"}
{"molecule": "O=C(Nc1cc(Cl)cc(Cl)c1)C1COc2ccccc2O1", "note": "(stereo unspecified)", "inhibition": "-3% (inactive)"}
{"molecule": "Cc1onc(-c2c(Cl)cccc2Cl)c1C(=O)Nc1sc2c(c1C(N)=O)CCCC2", "inhibition": "-46.5% (inactive)"}
{"molecule": "CC(C)c1ccc(C(=O)NC2CC2)cc1", "inhibition": "0% (inactive)"}
{"molecule": "O=C(Nc1ncc(Br)cc1Br)c1cccc2ccccc12", "inhibition": "101% (inactive)"}
{"molecule": "C#CCn1cc(/C=C(/C#N)C(=O)Nc2ccc(Cl)cc2)c2ccccc21", "inhibition": "-3.6% (inactive)"}
{"molecule": "COC(=O)C1=NNC2(C)C(=O)N(c3ccccc3OC)C(=O)C12", "note": "(stereo unspecified)", "inhibition": "97% (active)"}
{"molecule": "O=C1C=CC2=C3Oc4c(ccc5cc(O)ccc45)C(c4ccccc4C(=O)O)C3C=CC2=C1", "note": "(stereo unspecified)", "inhibition": "85.5% (active)"}
{"molecule": "O=C1c2cccc3cc(Br)cc(c23)C(=O)N1Nc1ccccc1", "inhibition": "-21.6% (inactive)"}
{"molecule": "O=C(NN1CCOCC1)c1cccc(F)c1", "inhibition": "-10.6% (inactive)"}
{"molecule": "Cc1ccc2c(N)c(C(=O)c3ccccc3)sc2n1", "inhibition": "-19.7% (inactive)"}
{"molecule": "COC(=O)C1=C(C)N=c2s/c(=C\\c3cc(OC)c(OC)cc3[N+](=O)[O-])c(=O)n2C1c1ccccc1", "note": "(stereo unspecified)", "inhibition": "-6% (inactive)"}
{"molecule": "Cc1ccc(S(=O)(=O)c2ccc(Oc3ccc(Cl)cc3)cc2)cc1", "inhibition": "-26.6% (inactive)"}
{"molecule": "N#C/C(=C\\c1cn(CC(=O)Nc2ccccc2)c2ccccc12)C(=O)Nc1ccc(F)cc1", "inhibition": "23.2% (inactive)"}
{"molecule": "O=C(O)c1cc(-c2ccc(/C=N/Nc3ccc(Cl)c(Cl)c3)o2)ccc1Cl", "inhibition": "89.1% (active)"}
